Structures can show the parent of a compound that is named as a salt. ± gives the standard deviation of the averaged measurements.

These results are taken from the supplement of paper PMC13094657.
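For cell viability relative to vehicle unstimulated control in this document: viability of the cells left after supernatant collection, read with Deep Blue dye added for 4 h, as absorbance at 570 nm minus 600 nm.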

The test system of the first experiment is MDA-MB-231. As to the kind of experiment: cell viability relative to vehicle unstimulated control (fraction); higher = more viable cells. The note with it: pre-treatment time: 18 h then 24 h IFNg/TNF.
`C=C[C@@H]1C2=CCOC(=O)C2=CO[C@H]1O[C@@H]1O[C@H](CO)[C@@H](O)[C@H](O)[C@H]1O` [Gentiopicroside] (compound dose: 10 uM): the cell viability is 0.981 ± 0.0079.

Turning to `CC(=O)O[C@H]1[C@H]2[C@@H](OC(=O)Cc3ccccc3)[C@@H](C)C[C@]2(OC(C)=O)C(=O)/C(C)=C/[C@@H]2[C@H](CC[C@@]13CO3)C2(C)C` [Euphorbiasteroid] (compound dose: 10 uM), the cell viability was found to be 0.981 ± 0.059.

On to `CC1=C2[C@H]3OC(=O)[C@@H](C)[C@@H]3CC[C@@]2(C)C=CC1=O` [Santonin] (compound dose: 10 uM), for which the cell viability was found to be 0.9716 ± 0.0046.

As for `COc1cc2c(cc1OC)-c1c(OC)c(OC)cc3c1[C@H](C2)N(C)CC3` [(S)-Glaucine (Alkaloid purified from Papaver somniferum)], the cell viability was 0.967 ± 0.013.

`CC(C)=CCC[C@@](C)(O)[C@H]1CC[C@]2(C)[C@@H]1[C@H](O)C[C@@H]1[C@@]3(C)CC[C@H](O)C(C)(C)[C@@H]3[C@@H](O[C@@H]3O[C@H](CO)[C@@H](O)[C@H](O)[C@H]3O)C[C@]12C` [(20R)-Ginsenoside Rh1] (compound dose: 10 uM): the cell viability was 0.9611 ± 0.0044.

As to `C=C1[C@H](OC(=O)c2ccccc2)C[C@H]2[C@@H](/C=C(\C)C(=O)[C@@]3(OC(C)=O)C[C@H](C)[C@H](OC(=O)c4ccccc4)[C@@H]3[C@H]1OC(C)=O)C2(C)C` [Euphorbia Factor L2] (compound dose: 10 uM), the cell viability was determined as 0.847 ± 0.044.

For the compound `C=C1CC[C@H]2[C@@H](/C=C(\C)C(=O)[C@@]3(O)C[C@H](C)[C@H](O)[C@@H]3[C@@H]1O)C2(C)C` [Lathyrol] (compound dose: 10 uM), the cell viability was 1.08 ± 0.11.

As for `COc1cc(C(=O)O[C@H]2[C@@H]3C=CO[C@@H](O[C@@H]4O[C@H](CO)[C@@H](O)[C@H](O)[C@H]4O)[C@@H]3[C@@]3(CO)O[C@@H]23)ccc1O` [Picroside II] (compound dose: 10 uM), the cell viability stood at 0.923 ± 0.039.

As for `CN1[C@@H]2CC[C@H]1C[C@@H](OC(=O)[C@H](CO)c1ccccc1)C2` [Hyoscyamine hydrobromide] (compound dose: 10 uM), the cell viability is 1.03 ± 0.024.

The next experiment concerns MDA-MB-231. Nature of the experiment: kynurenine production, fold change vs DMSO IFNg/TNF control; higher = more kynurenine produced (less inhibition). As to conditions: pre-treatment time: 18 h then 24 h IFNg/TNF. The method, boiled down:
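MDA-MB-231 cells (7 × 10^4/well, 96-well plates, seeded 24 h earlier) were pre-treated 18 h with each natural product in 0.1% DMSO, then stimulated 24 h with IFNγ (1 U/ml) and TNF (6.25 ng/ml) at 37°C. Supernatant kynurenine was read at 492 nm after trichloroacetic acid and p-dimethylaminobenzaldehyde treatment, against 0–100 μM standards. Kynurenine production is the fold change over cytokine-stimulated vehicle wells on the same plate, averaged over duplicate plates in the first screening round.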
For `CC(=O)O[C@@]12C[C@@H](C)[C@@]3(O)[C@@H](C=C(CO)C[C@]4(O)C(=O)C(C)=C[C@@H]34)[C@@H]1C2(C)C` [Prostratin] (compound dose: 10 uM), the kynurenine production was determined as 0.737 ± 0.025.

Consider `CN1[C@@H]2C[C@@H](OC(=O)[C@H](CO)c3ccccc3)C[C@H]1[C@@H]1O[C@@H]12` [Scopolamine hydrobromide] (compound dose: 10 uM), for which the kynurenine production came to 0.811 ± 0.067.

Turning to `CC(C)=CCCC(C)(O)C1CCC2(C)C1C(O)CC1C3(C)CCC(OC4OC(CO)C(O)C(O)C4O)C(C)(C)C3CCC12C` [20(R)-Ginsenoside Rh2] (compound dose: 10 uM), the kynurenine production came out at 0.958 ± 0.21.

Take `C[C@@]12C[C@@H](c3ccoc3)OC(=O)[C@@H]1CC[C@]1(C)[C@H]2[C@@H]2C=C[C@@]1(O)C(=O)O2` [Columbin] (compound dose: 10 uM): the kynurenine production is 0.882 ± 0.2.

In the case of `CCCCCCCCCCCCCC(=O)O[C@@H]1[C@@H](C)[C@@]2(O)[C@@H](C=C(CO)C[C@]3(O)C(=O)C(C)=C[C@@H]23)[C@@H]2C(C)(C)[C@]12OC(C)=O` [12-O-tetradecanoyl phorbol-13-acetate] (compound dose: 10 uM), the kynurenine production was determined as 0.858 ± 0.021.

`CC(=O)OC(C)(C)/C=C/C(=O)[C@](C)(O)[C@H]1[C@H](O)C[C@@]2(C)[C@@H]3CC=C4[C@H](C[C@H](O)C(=O)C4(C)C)[C@]3(C)C(=O)C[C@]12C` [Cucurbitacin B] (compound dose: 10 uM): the kynurenine production worked out at 0.189 ± 0.096.

For `COC(=O)[C@]1(C)CC[C@]2(C)CC[C@]3(C)C4=CC=C5C(=CC(=O)C(O)=C5C)[C@]4(C)CC[C@@]3(C)[C@@H]2C1` [Pristimerin] (compound dose: 10 uM), the kynurenine production is 0.0819 ± 0.0029.

On to `CC1=C[C@@H]2C(=O)[C@]3(C=C(C)[C@H](O)[C@@]3(O)[C@@H]1O)[C@H](C)C[C@@H]1[C@H]2C1(C)C` [20-Deoxyingenol] (compound dose: 10 uM), for which the kynurenine production was determined as 0.703 ± 0.12.

For the compound `COc1cc(C[C@H]2C(=O)OC[C@@H]2Cc2ccc3c(c2)OCO3)cc(OC)c1OC` [Yatein] (compound dose: 10 uM), the kynurenine production was 0.843 ± 0.035.

Turning to `Cc1cc(O)c2c(=O)c3c(O)cc(O)c4c5c(O)cc(O)c6c(=O)c7c(O)cc(C)c8c1c2c(c34)c(c78)c65` [Hypericin] (compound dose: 10 uM), the kynurenine production was 0.103 ± 0.063.

Regarding `CC(C)=CCC[C@](C)(O)[C@H]1CC[C@]2(C)[C@@H]1[C@H](O)C[C@@H]1[C@@]3(C)CC[C@H](O[C@@H]4O[C@H](CO)[C@@H](O)[C@H](O)[C@H]4O)C(C)(C)[C@@H]3CC[C@]12C` [Ginsenoside Rh2] (compound dose: 10 uM), the kynurenine production was 0.84 ± 0.19.

On to `C=C1[C@H](OC(=O)c2ccccc2)C[C@H]2[C@@H](/C=C(\C)C(=O)[C@@]3(OC(C)=O)C[C@H](C)[C@H](OC(=O)c4ccccc4)[C@@H]3[C@H]1OC(C)=O)C2(C)C` [Euphorbia factor L2] (compound dose: 10 uM), for which the kynurenine production amounted to 0.384 ± 0.048.

Regarding `CC(=O)O[C@@H]1[C@H]2[C@@H](OC(=O)Cc3ccccc3)[C@@H](C)C[C@]2(OC(C)=O)C(=O)/C(C)=C/[C@@H]2[C@H](CC[C@]13CO3)C2(C)C` [Euphorbia factor L1] (compound dose: 10 uM), the kynurenine production was found to be 1.07 ± 0.11.

`C=C1[C@@H]2CC[C@H]3[C@]4(C)C[C@H](O[C@@H]5O[C@H](CO)[C@@H](OS(=O)(=O)O)[C@H](OS(=O)(=O)O)[C@H]5OC(=O)CC(C)C)CC(C(=O)O)(C(=O)O)[C@H]4CC[C@]3(C2)[C@H]1O` [Carboxyatractyloside (dipotassium)] (compound dose: 10 uM): the kynurenine production is 0.825 ± 0.43.

In the case of `CC(C)[C@]12O[C@H]1[C@@H]1O[C@@]13[C@@]1(C)CCC4=C(COC4=O)[C@@H]1C[C@@H]1O[C@@]13C2=O` [Triptonide] (compound dose: 10 uM), the kynurenine production worked out at 0.218 ± 0.019.

Turning to `COc1ccc2c3c1O[C@H]1CC(=O)C=C[C@@]31CCN(C)C2` [Galanthaminone] (compound dose: 10 uM), the kynurenine production was determined as 0.7845 ± 0.0068.

On to `COc1cc2c(c(OC)c1OC)-c1ccc(OC)c(=O)cc1[C@@H](NC(C)=O)CC2` [Colchicine] (compound dose: 10 uM), for which the kynurenine production stood at 0.234 ± 0.046.

`C=C1CC[C@H]2[C@@H](/C=C(\C)C(=O)[C@@]3(OC(C)=O)C[C@H](C)[C@H](OC(=O)Cc4ccccc4)[C@@H]3[C@H]1OC(C)=O)C2(C)C` [Deoxy euphorbia factor L1] (compound dose: 10 uM): the kynurenine production came to 0.9513 ± 0.0042.

On to `C=C[C@@H]1C2=CCOC(=O)C2=CO[C@H]1O[C@@H]1O[C@H](CO)[C@@H](O)[C@H](O)[C@H]1O` [Gentiopicroside] (compound dose: 10 uM), for which the kynurenine production stood at 0.904 ± 0.09.

Consider `CC(=O)O[C@H]1[C@H]2[C@@H](OC(=O)Cc3ccccc3)[C@@H](C)C[C@]2(OC(C)=O)C(=O)/C(C)=C/[C@@H]2[C@H](CC[C@@]13CO3)C2(C)C` [Euphorbiasteroid] (compound dose: 10 uM), for which the kynurenine production is 0.997 ± 0.02.

In the case of `CC1=C2[C@H]3OC(=O)[C@@H](C)[C@@H]3CC[C@@]2(C)C=CC1=O` [Santonin] (compound dose: 10 uM), the kynurenine production was determined as 1.02 ± 0.023.

Regarding `COc1cc2c(cc1OC)-c1c(OC)c(OC)cc3c1[C@H](C2)N(C)CC3` [(S)-Glaucine (Alkaloid purified from Papaver somniferum)], the kynurenine production came out at 0.905 ± 0.052.

For `CC(C)=CCC[C@@](C)(O)[C@H]1CC[C@]2(C)[C@@H]1[C@H](O)C[C@@H]1[C@@]3(C)CC[C@H](O)C(C)(C)[C@@H]3[C@@H](O[C@@H]3O[C@H](CO)[C@@H](O)[C@H](O)[C@H]3O)C[C@]12C` [(20R)-Ginsenoside Rh1] (compound dose: 10 uM), the kynurenine production came to 0.887 ± 0.031.

In the case of `C=C1[C@H](OC(=O)c2ccccc2)C[C@H]2[C@@H](/C=C(\C)C(=O)[C@@]3(OC(C)=O)C[C@H](C)[C@H](OC(=O)c4ccccc4)[C@@H]3[C@H]1OC(C)=O)C2(C)C` [Euphorbia Factor L2] (compound dose: 10 uM), the kynurenine production worked out at 0.5 ± 0.15.

For the compound `C=C1CC[C@H]2[C@@H](/C=C(\C)C(=O)[C@@]3(O)C[C@H](C)[C@H](O)[C@@H]3[C@@H]1O)C2(C)C` [Lathyrol] (compound dose: 10 uM), the kynurenine production worked out at 0.849 ± 0.095.

With `COc1cc(C(=O)O[C@H]2[C@@H]3C=CO[C@@H](O[C@@H]4O[C@H](CO)[C@@H](O)[C@H](O)[C@H]4O)[C@@H]3[C@@]3(CO)O[C@@H]23)ccc1O` [Picroside II] (compound dose: 10 uM), the kynurenine production was found to be 0.919 ± 0.16.

In the case of `CN1[C@@H]2CC[C@H]1C[C@@H](OC(=O)[C@H](CO)c1ccccc1)C2` [Hyoscyamine hydrobromide] (compound dose: 10 uM), the kynurenine production stood at 0.743 ± 0.061.
